Screens as filed in PubChem BioAssay.
NCOA3 inh: SRC3 coactivator transcriptional activity inhibitors, primary screen, cell-based, luminescence | HEK293 GAL4-SRC3 luciferase reporter | inhibition, % at 3.6 µM | 0.17% of 360,000 active | AID 588352, 2011;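 active = inhibition above a per-campaign cutoff, the mean of all compounds plus 3 SD, cut at about 60% in these data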;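 note: higher means less SRC3-driven luciferase light from the GAL4 reporter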
NR2F2 inh: NR2F2 transcriptional activity inhibitors, primary screen, cell-based, luciferase reporter, HEK293T, luminescence. COUP transcription factor 2 (Homo sapiens), P24468. HEK293T NGFI-A luciferase reporter. inhibition, % at 8.6 µM. 0.7% of 370,000 active. AID 686940, 2013;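 active = inhibition above a per-plate cutoff, mean inhibition of test wells between control levels plus 3 SD, cut at about 38% in these data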;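 note: cells cotransfected with COUP-TFII expression vector driving the NGFI-A reporter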
NR5A2 inv ag: LRH-1 (NR5A2) inverse agonists, primary screen, cell-based, luminescence, HEK293T, StAR-luciferase reporter. 0.13% of 360,000 active. inhibition, % at 3.6 µM. LRH-1 transfected, 24 h. Nuclear receptor subfamily 5 group A member 2 (Homo sapiens), O00482;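 active = inhibition above the mean inhibition of all tested compounds plus 3 SD, cut at about 73% in these data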
NCOA1 inh: SRC1 coactivator transcriptional activity inhibitors, primary screen, cell-based, luminescence. Nuclear receptor coactivator 1 (Homo sapiens), Q15788. HEK293 GAL4-SRC1 luciferase reporter. inhibition, % at 3.6 µM. 0.12% of 360,000 active. AID 588354, 2011;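 active = inhibition above the campaign mean plus 3 SD, with each screening campaign given its own cutoff, cut at about 60% in these data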
GalR3 antag: GalR3 antagonists in HEK293 cells, primary screen, cell-based, fluorescence readout. AID 651719, 2012. inhibition, % at 3 µM. Galanin receptor type 3 (Homo sapiens), O60755. HEK293 GalR3-CNG cAMP membrane potential fluorescence; galR3 body fused to GalR1 C-terminus. 0.44% of 360,000 active;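 active = inhibition above the screen-wide average plus 3 SD, cut at about 13% in these data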;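 note: forskolin and galanin both at EC90 stimulate the cells; cAMP rise reported by CNG channel membrane potential dye signal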
NCOA2 inhibitor: inhibition of GAL4-SRC2 driven luciferase reporter, primary screen, SRC2 inhibitor project, cell-based, luminescence; Nuclear receptor coactivator 2 (Homo sapiens), Q15596; inhibition, % at 9 µM; 0.17% of 370,000 active; HEK293 GAL4-SRC2 luciferase reporter;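 active = inhibition above the mean inhibition of all tested compounds plus 3 SD, set per campaign, cut at about 52% in these data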
GalR3 conf: GalR3 antagonist hit confirmation, cell-based, fluorescence, triplicate; shares compounds with GalR3 antag; HEK293 GalR3 CNG cAMP biosensor, membrane potential fluorescence; galR3 fused to GalR1 carboxy tail; challenged with forskolin and galanin at EC90; inhibition, % at 3 µM; 59% of 1,600 active; AID 652245, 2013;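 active = inhibition above the primary screen's cutoff, the mean inhibition of all screened compounds plus 3 SD, cut at about 13% in these data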
CNG parental: nonspecific cAMP agonists in parental HEK-CNG cells, counter-screen for GalR3 antagonist project, cell-based, fluorescence, high throughput | 10% of 1,600 active | HEK293-CNG parental cells, cAMP membrane potential fluorescence; normalised: DMSO wells 0%, forskolin wells 100% | activation, % at 3 µM | AID 652268, 2013 | shares compounds with GalR3 antag; in the data active = activation above about 1.3%
Large screens that a line does not name were inactive (follow-up assays come after a bar, where shown). Shown are actives, neighbours in structure and some others; about 1.1% of the full set was active somewhere.

CN(Cc1ccccc1)CC(O)COc1ccc(CNCCc2cccnc2)cc1 (stereo not drawn)	none
N#Cc1ccccc1S(=O)(=O)NC(=O)[C@H]1O[C@@H](n2cnc3c(N)ncnc32)[C@H](O)[C@@H]1O	GalR3 antag 20.9 | GalR3 conf 45.0 | CNG parental 1.4
CCCc1nc(NCc2ccccc2)c(C#N)c2c1CCCC2	GalR3 antag 17 | GalR3 conf inactive | CNG parental inactive
COc1ccc(OCc2cccc(C(=O)Nc3ccc(CN4CCCCC4)cc3)c2)cc1	GalR3 antag 13 | GalR3 conf 35 | CNG parental 2.0
C[C@H](O)[C@@H]1CN2CCc3c([nH]c4c(-c5ccc6c(c5)OCO6)cccc34)[C@@H]2C[C@@H]1N(C)C(=O)Nc1ccccc1	none (no result: NCOA3 inh, NR5A2 inv ag, NCOA1 inh, GalR3 antag)
Cc1ccc(-n2c(=O)cc(N3CCN(C(=O)c4ccco4)CC3)[nH]c2=O)cc1	GalR3 antag 15.1 | GalR3 conf inactive | CNG parental inactive
O=C(/C=C/c1cccnc1)c1ccc([N+](=O)[O-])cc1	none
CCCCCC[C@@H](CC)CN(C(=O)Oc1ccccc1)c1ccccc1	none (no result: NCOA3 inh, NR5A2 inv ag, NCOA1 inh, GalR3 antag)
CC(C)c1ccc(/C=C/C(=O)NC(=S)Nc2ccc(CN3CCOCC3)cc2)cc1	GalR3 antag 46 | GalR3 conf 75 | CNG parental 22
CCCCN(Cc1cccs1)S(=O)(=O)c1ccc(-c2ccc(=O)[nH]n2)s1	GalR3 antag 22 | GalR3 conf 24 | CNG parental inactive
COc1ccccc1NC1=C(N2CCCCC2)C(=O)c2ccccc2C1=O	NCOA3 inh 80, NR5A2 inv ag 97, NCOA1 inh 74 (no result: NR2F2 inh, GalR3 antag, NCOA2 inhibitor)
COC(=O)c1cc2c(c3c4cc(OC)ccc4n(S(=O)(=O)c4ccc(C)cc4)c13)C(=O)N(Cc1ccccc1)C2	none (no result: NCOA3 inh, NR5A2 inv ag, NCOA1 inh)
CN1Cc2nnn(CC3CCCCC3)c2-c2ccccc2S1(=O)=O	none (no result: NCOA3 inh, NR5A2 inv ag, NCOA1 inh, GalR3 antag)
COc1ccc(O)c(C(=O)c2cnc3nc4ccccc4n3c2)c1	GalR3 antag 22 | GalR3 conf 18 | CNG parental inactive
CCc1nnc2n1N=C(c1ccc(Br)cc1)CS2	none
CN(Cc1ccc(Cl)cc1Cl)C(=O)c1cccc(S(=O)(=O)N2CCN(c3ccccc3)CC2)c1	none
CCOc1ccc(-c2ccc(SCC)nn2)cc1	none (no result: GalR3 antag) | GalR3 conf inactive | CNG parental inactive
CCC1C(=O)C(C)(C)C(=O)OC1c1ccc([N+](=O)[O-])cc1 (stereo not drawn)	none
CC(C)(C)c1ccc(CC(=O)N2CCC2(C)C(=O)Nc2ccc3[nH]ncc3c2)cc1 (stereo not drawn)	none
COc1cc([N+](=O)[O-])cc(/C=N/NC(=O)c2cccnc2)c1O	GalR3 antag 54.4 | GalR3 conf inactive | CNG parental inactive
CC(C)Oc1ccc(F)cc1-c1cc(C(=O)NCc2cccs2)[nH]n1	GalR3 antag 22.9 | GalR3 conf inactive | CNG parental inactive
CCOc1cccc(C2C(C(=O)c3ccco3)=C(O)C(=O)N2c2nnc(C)s2)c1 (stereo not drawn)	GalR3 antag 21.6 | GalR3 conf inactive | CNG parental inactive
Cc1nc(C)c(C(=O)NCc2ccc(Cl)cc2)o1	none (no result: NR2F2 inh, GalR3 antag, NCOA2 inhibitor)
CCC(C(=O)Nc1ccccc1N1CCCC1)c1cccc(OC)c1 (stereo not drawn)	none (no result: NCOA3 inh, NR5A2 inv ag, NCOA1 inh, GalR3 antag)
COCCn1c(C)cc(C(=O)COC(=O)c2cccnc2SC)c1C	none
COc1ccc(Cl)c(Cn2c(NCc3ccco3)nc3c2c(=O)n(C)c(=O)n3C)c1	none
CCC(C)(C)c1ccc(Oc2cccc(C(=O)O)c2)cc1	none
O=C(Cc1ccc(Nc2nc3ccc(Br)cc3[nH]2)cc1)NCCc1cccs1	GalR3 antag 15.3 | GalR3 conf 27.0 | CNG parental inactive
CCCCCCCCN1CN2Cc3ccccc3C2CS1(=O)=O (stereo not drawn)	none (no result: NCOA3 inh, NR5A2 inv ag, NCOA1 inh, GalR3 antag)
CCOC(=O)C1CCN(C2CCN(Cc3nc(-c4ccccc4)no3)CC2)CC1	GalR3 antag 12.8 | GalR3 conf inactive | CNG parental inactive
Oc1ccc(C(c2nnnn2CCc2ccccc2)N2CCN(c3nc4ccccc4s3)CC2)cc1 (stereo not drawn)	GalR3 antag 23.0 | GalR3 conf inactive | CNG parental inactive
CCN(CC)CCOC(=O)/C=C/c1ccccc1	none
COc1cccc(Cn2nc(C(=O)O)c3ccccc3c2=O)c1	GalR3 antag 19 | GalR3 conf 16 | CNG parental inactive
CC(=O)Nc1ccc(NC(=O)c2ccc(OCc3c(C)noc3C)cc2)cc1	none
COC(=O)C1=CO[C@@H](O[C@@H]2O[C@H](CO)[C@@H](O)[C@H](O)[C@H]2O)C2C1C=C[C@@]2(O)CO (stereo partly drawn)	none (no result: GalR3 antag) | GalR3 conf inactive | CNG parental inactive
COCCN(Cc1cccs1)S(=O)(=O)c1ccc(-c2ccc(=O)[nH]n2)s1	GalR3 antag 26 | GalR3 conf 28 | CNG parental inactive
CC(C)c1ccc(CNc2nc(NCC3CC3)nc3ccsc23)cc1	none
Cc1nn(C)c(C)c1/C=C/C(=O)O	none
c1ccc(CNC2CCC23CCC(c2ccccc2)CC3)cc1 (stereo not drawn)	none (no result: NCOA3 inh, NR5A2 inv ag, NCOA1 inh, GalR3 antag)
COc1ccc(O)c(C(=O)c2cnn(-c3ccccn3)c2)c1	none
OCc1c(Cl)nc2ccccn12	GalR3 antag 14.2 | GalR3 conf inactive | CNG parental inactive
OCCCN1CCC2(CCC(c3ccccc3)CC2)C1 (stereo not drawn)	none (no result: NCOA3 inh, NR5A2 inv ag, NCOA1 inh, GalR3 antag)
CCCCCC[C@H](CC)CN(C(=O)Oc1ccccc1)c1ccccc1	none (no result: NCOA3 inh, NR5A2 inv ag, NCOA1 inh, GalR3 antag)
Cn1c(=O)c2c(nc(CN3CCOCC3)n2CC(=O)c2ccccc2)n(C)c1=O	NR5A2 inv ag 96.2
COc1ccc2[nH]c(O)c(N=NC(=N)N)c2c1	GalR3 antag 14 | GalR3 conf inactive | CNG parental inactive
Clc1cccc(CN2CCN(c3ncc(Cc4ccccc4)cn3)CC2)c1Cl	GalR3 antag 55.0 (no result: NCOA3 inh, NR5A2 inv ag, NCOA1 inh) | GalR3 conf 105.6 | CNG parental inactive
O=C(NC1CCCCN(Cc2cccc(C(F)(F)F)c2)C1=O)c1ccc(Cl)c(Cl)c1 (stereo not drawn)	none (no result: NCOA3 inh, NR5A2 inv ag, NCOA1 inh, GalR3 antag)
